Laboratory results from article PMC7826789 (International Journal of Molecular Sciences, 2021).

Legend:
Details in all cases: Compound Concentration (nM):1000
[1] = system: ABL1(Q252H)-phosphorylated
[2] = system: ABL1(T315I)-nonphosphorylated
[3] = system: ABL1(T315I)-phosphorylated
[4] = system: ABL1(Y253F)-phosphorylated
ABL1-phosphorylated = system: ABL1-phosphorylated
ABL2 = system: ABL2
ACVR1B = system: ACVR1B
ACVR1 = system: ACVR1
ACVR2A = system: ACVR2A
ABL1-nonphosphorylated = system: ABL1-nonphosphorylated
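Also: KINOMEscan scanMAX binding as percent activity remaining versus control; lower means stronger binding.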

Structure (SMILES)	Percent Control [1] [%]	Percent Control [2] [%]	Percent Control [3] [%]	Percent Control [4] [%]	Percent Control (ABL1-phosphorylated) [%]	Percent Control (ABL2) [%]	Percent Control (ACVR1B) [%]	Percent Control (ACVR1) [%]	Percent Control (ACVR2A) [%]	Percent Control (ABL1-nonphosphorylated) [%]
CN(C)c1cc2c(Nc3ccc4c(cnn4Cc4ccccc4)c3)ncnc2cn1 [GW282974X]	66	74	100	65	54	95	100	87	100	
COc1ccccc1-c1cc(/C=C2\C(=O)Nc3ncc(Br)cc32)cc(Br)c1O [GW442130X]	86	87	100	88	77	100	95	100	100	84
COc1cc(C=NNc2ncnc3c2cnn3-c2ccccc2)ccc1O [GW513184X]	13	37	35	26	23	55	53	22	68	31
CN1CCN(C(=O)c2ccc(NC(=O)Nc3ccc(N(C)c4ccnc(Nc5ccc(CS(C)(=O)=O)cc5)n4)cc3)cc2)CC1.Cl [GW830263A]	30	0	21	20	30	44	77	28	78	9
Cl.c1ccc(Cc2nc3ccc(Nc4ncnc5ccccc45)cc3[nH]2)cc1 [GR269666A]	100	100	100	100	100	100	100	100	100	96
COc1cc(C)c(N(C)C(=O)CN(C)C)cc1Nc1nc(Nc2cccc(F)c2C(N)=O)c2cc[nH]c2n1 [GSK2219385]	95	65	100	100	87	100	100	96	100	69
CCc1ccc(Oc2nccc(-c3c(-c4ccc(F)cc4)ncn3C3CCNCC3)n2)cc1 [SB-242719]	79	93	100	71	62	100	83	78	100	74
COc1ccc(COc2ccc(Cc3cnc(N)nc3N)cc2OC)cc1 [GW632580X]	92	100	87	84	76	91	100	74	95	90
Cl.O=C(O[C@H]1CN[C@H](C#Cc2cc3ncnc(Nc4ccc5c(cnn5Cc5ccccc5)c4)c3s2)C1)N1CCOCC1 [GSK200398A]	80	100	100	78	76	100	100	100	100	84
C[C@@H](Oc1cc(-n2cnc3ccc(OC4CCN(C)CC4)cc32)sc1C(N)=O)c1ccccc1Cl [GSK579289A]	67	61	75	60	48	83	81	85	57	60
COc1cccc(-n2ncc3c(N/N=C/c4ccncc4)ncnc32)c1 [GW784752X]	1.7	59	27	1.6	1.8	54	54	5.4	81	7
CCS(=O)(=O)c1ccc(OC)c(Nc2ncc(-c3cccc(F)c3)o2)c1 [GW621970X]	4.9	100	91	7.1	9.9	33	100	18	100	20
O=C(Nc1n[nH]c2nc(-c3ccc(O)cc3)c(Br)cc12)C1CC1 [SB-725317]	37	16	12	48	31	100	100	72	75	22
CC1=C(C(=O)Nc2ccc3[nH]ncc3c2)C(c2ccc(Cl)c(Cl)c2)CC(=O)N1 (stereo not drawn) [GSK299115A]	100	83	90	97	94	83	100	95	80	74
NS(=O)(=O)c1ccc(N/N=C2\C(=O)Nc3ccc(C(=O)NCCc4c[nH]cn4)cc32)cc1 [GW300660X]	100	100	86	100	91	100	100	100	100	100
Cl.O=C(Nc1ccc(Oc2ccc3[nH]c(NC(=O)c4ccccc4)nc3c2)cc1)Nc1cc(C(F)(F)F)ccc1F [GW709042A]	94	12	31	69	60	26	100	100	100	9.8
Nc1ncnc2occ(-c3ccc(NC(=O)Nc4cc(C(F)(F)F)ccc4F)cc3)c12 [GW770249X]	92	0	9.1	72	56	41	100	100	100	0.7
CN(C)CCNC(=O)Nc1ccc(N(C)c2ccnc(Nc3ccc(CS(C)(=O)=O)cc3)n2)cc1.Cl [GW830900A]	58	78	86	65	71	75	100	79	79	59
Cl.O=C(Nc1ccc(Oc2ccc3[nH]c(NC(=O)c4ccco4)nc3c2)cc1)Nc1cc(C(F)(F)F)ccc1F [GW683134A]	58	6.2	9.2	17	21	3.2	82	100	100	7.9
CCS(=O)(=O)c1ccc(OC)c(Nc2ncc(-c3cccc(OC)c3)o2)c1 [GW580509X]	3.2	100	97	8	9.4	26	100	27	100	16

Structure (SMILES)	Percent Control [1] [%]	Percent Control [2] [%]	Percent Control [3] [%]	Percent Control [4] [%]	Percent Control (ABL1-phosphorylated) [%]	Percent Control (ABL2) [%]	Percent Control (ACVR1B) [%]	Percent Control (ACVR1) [%]	Percent Control (ACVR2A) [%]	Percent Control (ABL1-nonphosphorylated) [%]
NS(=O)(=O)c1ccc(N/N=C2\C(=O)Nc3ccc(-c4cnco4)cc32)cc1 [GW276655]	70	67	70	69	74	98	100	66	90	84
CCn1c(-c2nonc2N)nc2c(C#CC(C)(C)O)nc(OCCNC)cc21.Cl [GSK949675]	96	87	100	91	78	100	100	100	100	97
COc1cc(N2CCN(C(C)C)CC2)ccc1Nc1nc(Nc2ccc(F)cc2C(=O)NC[C@@H](O)CO)c2cc[nH]c2n1 [GSK1392956A]	100	100	100	100	100	100	100	100	100	100
NS(=O)(=O)c1ccc(N/N=C2\C(=O)Nc3ccc(C(=O)NCc4ccncc4)cc32)cc1 [GW300657X]	72	97	98	82	77	100	100	100	100	79
O=C1Nc2ccc(C(=O)c3ccco3)cc2C1=Cc1cc(Cl)c(O)c(Cl)c1 [GW406108X]	88	96	78	83	76	100	100	89	92	87
Cc1cc(O)cc(C)c1/C=C/c1cncc(C(N)=O)c1 [GW435821X]	13	100	85	8.8	14	47	89	7.3	14	25
C/C(Nc1ccc(S(N)(=O)=O)cc1)=C1/C(=O)Nc2ccccc21 [GW335962X]	96	100	86	89	82	100	100	100	100	88
NS(=O)(=O)c1ccc(Nc2ncc(-c3ccccc3)o2)cc1 [GW572399X]	100	100	89	100	87	88	100	100	100	81
CC1=C(C(=O)Nc2ccc3[nH]ncc3c2)C(c2ccc3ccccc3c2)CC(=O)N1 (stereo not drawn) [GSK270822A]	84	48	76	79	80	100	97	93	100	54
COc1cc2ncnc(Nc3ccc4c(cnn4Cc4ccccc4)c3)c2cc1OC.Cl [GW282449A]	100	100	100	100	100	100	100	100	100	90
CC(C)COC(=O)c1ccc2c(c1)/C(=C/Nc1ccc(S(N)(=O)=O)cc1)C(=O)N2 [GW416981X]	100	100	73	100	100	100	100	100	100	100
COc1ccc2cc(-c3c(-c4ccncc4)nc(-c4ccc(S(C)(=O)=O)cc4C)n3C)ccc2c1 [SB-633825]	83	53	54	86	75	62	19	60	100	66
NS(=O)(=O)c1ccc(N/N=C2\C(=O)Nc3ccc(Cl)cc32)cc1 [GW280670X]	100	100	100	100	100	100	100	100	100	93
COc1ccc2c(-c3ccnc(Nc4cccc(OC(F)(F)F)c4)n3)cnn2n1 [GW810372X]	100	100	98	100	100	100	100	93	100	100
Cl.O=S1CCN(Cc2ccc(-c3ccc4ncnc(Nc5ccc(OCc6ccccc6)c(F)c5)c4c3)o2)CC1 [GW576924A]	100	100	100	100	89	100	100	100	100	100
COc1cccc(-c2c[nH]c3c(N/N=C/c4ccncc4)ncnc23)c1 [GW814408X]	1.1	50	48	0.5	0.3	11	42	17	75	1.2
COc1cc2ncn(-c3cc(O[C@H](C)c4ccccc4Cl)c(C(N)=O)s3)c2cc1OC [GSK237701A]	76	51	39	83	81	73	100	100	100	59
COc1ccc2[nH]c3c4[nH]c5ccc(OC)cc5c4c4c(c3c2c1)C(=O)NC4=O [GW296115X]	36	44	94	53	57	82	100	77	58	58
COC(=O)Nc1nc2ccc(Oc3ccc(NC(=O)Nc4cc(C(F)(F)F)ccc4F)cc3)cc2s1.Cl [GW693917A]	32	5.1	6.7	15	13	2.6	100	89	100	3.1
COc1cc(/C=N/Nc2ncnc3[nH]ncc23)ccc1O [GW578748X]	1.6	79	24	1.1	1.2	68	100	83	50	3.1
